The list is not random: actives were taken first. Their share in the collection is about 7.8%.
HCMV inh – human cytomegalovirus inhibition | activity change, negative = inhibition, % at 57.5 µM | 410,000 compounds, 4.5% hits | HFF cells, HCMV-luciferase reporter, 72 h; stronger effect = lower value; in the data active = activity change below about -60%; inconclusive = no clear call, values can overlap the other calls; inactive = above about -39%
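HFF cells seeded 16 h at 37C, treated with compounds, infected with luciferase-reporter HCMV at MOI 1 PFU/cell; luciferase read at 72 h post infection, normalized to buffer-only and Salinomycin controls.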
HCV inh – inhibitors of hepatitis C virus infection; Potency, µM (doses to about 41.8 µM), without a hit: at the top dose activity change, negative = inhibition, usual class: inhibitors; Huh7.5.1 HCVcc-Cre infection, luciferase reporter, 44 h; 340,000 compounds, 3.4% hits; AID 651820; active = well fitted inhibition curve with a large enough effect; inconclusive = small, poorly fitted or top-dose-only effect, or another doubt; inactive = no such curve, though single readings can be large or run the other way; also: potency is read from the fitted curve at half-maximal effect
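HCVcc-Cre virus at an moi near 0.5 was added right after compound to cells cultured 4 h from seeding (1,000 cells/well). Luciferase activity was determined 44 h later, 15 min after substrate addition at RT.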
MARV entry inh – Marburg virus entry inhibition. Marburg virus pseudotyped entry inhibition, cell reporter. 300,000 compounds, 1.8% hits. Potency, µM (top dose mostly 37.8 µM), inactives show at the highest dose activity change, negative = inhibition, hits mostly inhibitors. AID 540276; calls by dose curve; tested in HEK293 cells; also: potency is read from the fitted curve at half-maximal effect
VACV mCherry inh – inhibitors of vaccinia virus infection (mCherry reporter signal). Vaccinia virus mCherry reporter infection, fluorescence. Potency, µM (series often up to 36.5 µM), without a hit: at the top dose activity change, negative = inhibition, usual class: inhibitors. 310,000 compounds, 0.63% hits. AID 720579; calls by dose curve; tested in A549 cells; also: potency is read from the fitted curve at half-maximal effect; nearly all actives have a fitted effect of over 35% in size
VACV Venus inh – vaccinia inhibition (Venus reporter) | Vaccinia virus Venus reporter expression, fluorescence | Potency, µM (titrated, usually from 36.5 µM), for the others: at the highest dose activity change, negative = inhibition, most hits filed as inhibitors | 330,000 compounds, 0.46% hits | AID 720580; calls by dose curve; tested in A549 cells; also: potency is read from the fitted curve at half-maximal effect; nearly all actives have a fitted effect of over 30% in size
Lassa entry inh – Lassa virus entry inhibition; Lassa virus pseudotype entry inhibition, cell reporter; Potency, µM (doses to about 37.9 µM), inactives show top-dose activity change, negative = inhibition, most hits filed as inhibitors; 300,000 compounds, 1.2% hits; AID 540256; calls by dose curve; tested in HEK293 cells; also: potency is read from the fitted curve at half-maximal effect; nearly all actives have a fitted effect of over 50% in size
An asterisk follows results filed as active; i = inactive; ? = inconclusive; / = not tested or not shown; + = active, no number; [ ] = remark or other dose. % is scaled to controls: 0 for no effect and ±100 for the full control effect.

SMILES	HCMV inh	HCV inh	MARV entry inh	VACV mCherry inh	VACV Venus inh	Lassa entry inh
Cc1cc(C)nc(SCc2nnc(SCC(=O)N3CCCc4ccccc43)o2)n1	28	?	-16%	-19%	-12%	0%
CCOCCCNC(=O)c1cc(Sc2cccc(Cl)c2)nc2ccccc12	?	/	/	4%	-5%	-16%[46.1 µM]
CCCN(C(=O)c1ccc2c(=O)n3c(nc2c1)CCCCC3)c1cccc(Cl)c1	-10	/	1%[46.1 µM]	i	-21%	-26%[46.1 µM]
O=C(NCCc1cccnc1)c1cnn(-c2ncc3c(n2)-c2ccccc2CC3)c1C1CC1	/	/	/	-24%	-10%	/
O=C1NC(=Nc2cccc([N+](=O)[O-])c2)SC1(CO)CO	-65*	16%	3%[46.1 µM]	-22%	-9%	7%[46.1 µM]
COc1ccc(Cc2c(C(C)(C)C)nc3ccc(Cl)cn23)c(C)c1	-20	/	/	10%	-5%	/
COc1ccc(-c2noc(C3CCCN(C(=O)Nc4ccccc4F)C3)n2)cc1 (stereo not drawn)	-13	?	?	-26%	-18%	?
O=C(Nc1ccc(OCC(F)(F)C(F)F)c(C(F)(F)F)c1)c1ccccc1	-39	10µM*	-20%	-25%	?	-16%
O=C(C1COc2ccccc2O1)N1CCN(c2nc3c(F)cccc3s2)CC1 (stereo not drawn)	-35	/	/	0%	-12%	2%[46.1 µM]
CN1C2CCC1/C(=C/c1ccccn1)C(=O)/C2=C\c1ccccn1	-101*	3.5µM*	1.3µM*	2.5µM*	6.3µM*	2.3µM*
CC(=NNC(=S)N1CCCCC1)c1cccc(C)n1	-23	-70%	?	0.32µM*	?	?
C[C@@H]1CC[C@H]2C(=O)N(Cc3ccccc3)C[C@@H](O)CN2[C@@H]1c1cccc(Br)c1	/	/	-22%[14.2 µM]	/	/	7%[14.3 µM]
COc1ccc(OC)c(-c2csc(NC(=O)C3c4ccccc4Oc4ccccc43)n2)c1	-66*	?	-7%	-12%	-17%	?
CC(=O)N1c2ccc(S(=O)(=O)N3CCC(C(=O)Nc4cccc(Cl)c4)CC3)cc2CC1C (stereo not drawn)	-88*	?	/	/	/	/
O=C(Nc1cccc2c1CCCC2)N1CCOc2ccc(Cl)cc21	18	/	/	-8%	-17%	10%[46.1 µM]
Cc1ccc(S(=O)(=O)N/N=C\c2cc([N+](=O)[O-])ccc2Cl)cc1	-90*	12%	?	-9%	-18%	?
CN(C)C(=O)Oc1ccc(OCc2nc3ccccc3[nH]2)cc1	32	-30%	?	-20%	-11%	9.2µM*
CN1CC(=O)NC1=N	/	/	/	4%	16%	/
CCOc1ccc(N(CC(=O)NCc2cccs2)S(=O)(=O)c2c(C)noc2C)cc1	-60*	-17%	5%	11%	-5%	/
CN(C)c1ccc(/C=c2\[nH]c(=O)/c(=C\c3ccc(N(C)C)cc3)[nH]c2=O)cc1	/	/	/	i	-6%	/
Cc1ccc(Cl)cc1N(C)C(=O)Cn1ncc2c([nH]c3ccccc32)c1=O	-69*	-16%	/	-9%[7.34 µM]	-3%[7.34 µM]	/
CCOc1cc(NC(=S)NCCCN(C)C)c(OCC)cc1NC(=O)c1cccs1	-64*	?	?	-14%	-9%	2%
CC(Oc1ccc2c(-c3ccccc3)cc(=O)oc2c1)C(=O)NCc1ccccn1 (stereo not drawn)	-34	25µM*	/	-8%	-3%	/
Cc1nn(C(=O)COc2ccccc2)c(C)c1Sc1ccccc1	-32	/	-24%[46.1 µM]	-8%	-10%	-4%[46.1 µM]
CC1=C(C(=O)OCc2ccccc2)C(c2ccccc2Br)NC(=O)N1 (stereo not drawn)	-21	10µM*	?	i	-14%	?
SMILES	HCMV inh	HCV inh	MARV entry inh	VACV mCherry inh	VACV Venus inh	Lassa entry inh
CCn1c(C(=O)NCc2cccc(Br)c2)cc2oc3ccccc3c21	-82*	/	?	0%	-1%	/
O=C1CC(Sc2ncccn2)C(=O)N1c1ccccc1 (stereo not drawn)	51	11%	-12%	-9%	0%	15%
CC1=C(c2ccc(Cl)cc2)S(=O)(=O)N=C1N1CCN(c2cccc(C(F)(F)F)c2)CC1	-60*	/	?	-30%	-28%	-23%[46.1 µM]
Cc1ccccc1C=O	-17	14%	/	-2%	-8%	/
CCc1ccc(S(=O)(=O)c2cn(Cc3ccc(OC)cc3)c3cc(OC)c(OC)cc3c2=O)cc1	-3	/	-10%[46.1 µM]	-15%	-9%	-24%[46.1 µM]
O=C(CSc1n[nH]c(=O)n1C1CC1)Nc1ccccc1	-4	10%	/	/	/	/
CCOC(=O)c1ccc(NC(=O)Nc2ccon2)cc1	+	-1%	/	/	/	/
COc1ccc(CN(C)CC2CCCN(CCc3ccc(F)cc3)C2)cc1OC (stereo not drawn)	0	?	/	/	/	/
Cc1ccc(C)c(N2CCN(CCCNC(=O)c3cnn(-c4ccccc4Cl)c3C3CCN(C(=O)OC(C)(C)C)CC3)CC2)c1	-105*	/	/	?	?	?
COc1ccc(/C=C/C(=O)c2ccccc2)cc1Cn1nnc2ccccc21	-34	3.5µM*	?	-28%	-10%	-22%
O=C(NCCS(=O)(=O)N1CCN(c2ccc(F)cc2)CC1)c1cc(=O)c2ccccc2o1	20	/	/	-24%	-18%	-18%[46.1 µM]
Cc1csc(=Nc2cccnc2)n1Cc1ccco1	-34	0.56µM*	22%[46.1 µM]	-5%	-15%	?
Cc1ccc(-n2cccn2)c(CN2CCC(CO)(CCc3ccccc3)CC2)c1	-26	2%	8.9µM*	-12%	-6%	-5%
Cc1ccc2nc(N(CCCN(C)C)C(=O)c3ccc4c(c3)CCCC4)sc2c1	-77*	11µM*	?	?	?	?
CC1(C)CC[C@]2(C(=O)n3ccnc3)CC[C@]3(C)[C@H](C(=O)C=C4[C@@]5(C)C=C(C#N)C(=O)C(C)(C)[C@@H]5CC[C@]43C)[C@@H]2C1	-101*	?	2.5µM*	-3%	-16%	2.5µM*
